What follows are sequences tested against DENND3 (assay: pooled miR-30 sensor sort-seq; sequence = guide strand). Conditions: shRNA.
TTGATGATGTAGATGACGGAGT gave a sensor-assay potency score (higher = more potent) of -0.511. TAGATGACGGAGTCTTCCGAGC gave a sensor-assay potency score (higher = more potent) of -1.16. With TTATCGTCCGTGGACTTGGAGT the sensor-assay potency score (higher = more potent) was -1.3. TATCAGAACTAAACCGTCGGCT showed a sensor-assay potency score (higher = more potent) of 0.0696. For TTGTAGAAATCTTTGAATGTTT, the sensor-assay potency score (higher = more potent) was -1.03. TTGGACTTAGAAGCATTCCATT was tested, and the sensor-assay potency score (higher = more potent) was -1.49. Sequence TAGAGCAGCACGTCCACCGCTT has a sensor-assay potency score (higher = more potent) of 0.371. TTATCAGAACTAAACCGTCGGC gave a sensor-assay potency score (higher = more potent) of -0.359. For TATTTATCAGAACTAAACCGTC, the sensor-assay potency score (higher = more potent) was -0.811. TTGAACACGGTCACCTTGCCTT gave a sensor-assay potency score (higher = more potent) of -0.0431. TTCCACACCAGCACCATGCCGT gave a sensor-assay potency score (higher = more potent) of -0.0924. In the case of TAAATGATTCTTTACATCCCTG, the sensor-assay potency score (higher = more potent) is reported as -0.0961.

The sequences below were run against DEXI in the same assay as above. Conditions: shRNA.
With TTCCTGTAAACATCCATCGCAG the sensor-assay potency score (higher = more potent) was -0.501. In the case of AATCTCTCTTCCACTCTCCTGG, the sensor-assay potency score (higher = more potent) is reported as -0.0495. TAAACATCCATCGCAGCTGCAA was tested, and the sensor-assay potency score (higher = more potent) was -0.291. Work on TCAAACAGGAACCTCTCTGTTG yielded a sensor-assay potency score (higher = more potent) of -0.754. For TACAGGATCAGCACATTGACGA, the sensor-assay potency score (higher = more potent) was 0.243. TAGAGGGCAGCAGCGGCGGCGG was tested, and the sensor-assay potency score (higher = more potent) was -1.83. Sequence TTAAGTAGGCACAACACTCATA has a sensor-assay potency score (higher = more potent) of -0.271. Work on ATGTACTCCATGAGGAAGGCGT yielded a sensor-assay potency score (higher = more potent) of -1.19.
Also: reference of the scale not given here.
